“And” between values parts separate entries of the source, which are not always exact repeats. Equal values may be shown once. Among all 360,000 compounds or so, about 7,300 (2%) were called active. The full list was thinned out, with actives kept by preference. Values without a mark were called inactive. No stated cut-off is given here; in the data, active means inhibition above about 50%; inactive means the rest.

By inhibition is commonly meant the change of the read-out against control, counted positive when it falls.

The experiment can be described thus: blockers of TWEAK-induced Fn14 reporter activity – luciferase reporter cells, uHTS, primary screen (AID 1159606). The conditions noted are these: TWEAK-stimulated Fn14 reporter cells, luciferase luminescence, 8 h; at 10 µM; hits give high values. For orientation: In a reporter assay the amount or activity of a reporter protein is the signal.
Take `N#Cc1cccc(NC(=O)c2cc(C3CCCCN3C(=O)CCc3ccccc3)on2)c1` (centres undefined): the inhibition is 26.1%.
For `CC1CCCCC1NC(=O)COc1ccc(C#N)cc1` (centres undefined) the value was 2.53%; for `COCC1CCCCN1C(=O)c1cc(COc2ccc(C)c(C)c2)on1` (centres undefined), -33.8%; for `CCCCN1C(=O)c2ccc(C(=O)Nc3ccc(S(=O)(=O)N(C)C)cc3)cc2C1=O`, 33.8%.
On to `Cc1ccc(CN2CCCOCCS2(=O)=O)cc1`, for which the inhibition was -9.75%.
In the case of `O=C1CCC(=O)N1c1ccc(NCCc2ccccc2F)c([N+](=O)[O-])c1`, the inhibition is -12.8%.
In the case of `CC(C)Oc1ccc(/C=C(\NC(=O)/C=C/c2ccco2)C(=O)NCCc2nc3ccccc3[nH]2)cc1`, the inhibition was 13.7%.
Next, `Cc1ccc(-c2nc3c(C)cc(Br)cn3c2Cc2ccccc2)cc1`: 13.1%; `CC1CN/C(=C\C(=O)c2ccc(Br)cc2)C(=O)N1` (centres undefined): 62.2% (active); `COCCn1c(N)c(NCc2ccccc2)c(=O)[nH]c1=O`: -0.79%.
On to `c1nnc2c3c4c(sc3ncn12)CCC4`, for which the inhibition is 58.9% (active).
Next, `Cc1ccc(-c2noc(CCC(=O)Nc3ccccc3N3CCN(C)CC3)n2)cc1`: 12.3%; `CO/N=C(\C(=O)N[C@@H]1C(=O)N2C(C(=O)O)=C(COC(C)=O)CS[C@H]12)c1csc(N)n1` (stereo in doubt): 15% and 5.82% and -5.11%.
For the compound `CC(C)Cn1cc(-c2cncc3nccn23)cn1`, the inhibition was 5.78%.
On to `COc1ccc(OC)c(C(=O)c2coc3ccc(OC)cc23)c1`, for which the inhibition is 67.6% (active).
Next, `CC(=O)C1=CCC(c2ccccc2)N(S(=O)(=O)c2ccc(C)cc2)C1` (centres undefined): 15.7%; `Cc1ccccc1OCC(=O)NNC(=O)c1cc(S(=O)(=O)N(C)C)ccc1N1CCCC1`: -9.51%.
Next, `Cc1ncoc1C(=O)N1CCCC(C(=O)c2ccc3c4c(cccc24)CC3)C1` (centres undefined): -10.9%; `COc1ccc(-c2c(C)nn3c(N4CCC(C(=O)N5CCCCC5)CC4)cc(C)nc23)cc1OC`: -3.08%.
On to `COc1cc(N2C(=O)c3ccccc3C2=O)c(Cl)cc1C(=O)OCC(=O)N1CCOCC1`, for which the inhibition was 16.7%.
In the case of `CCOC(=O)[C@]12CCCC=C1N(Cc1ccc(Cl)cc1Cl)C(=O)[C@H](CC(=O)N1CCCCC1)C2`, the inhibition was 7.58%.
For `Cc1cnc(NC(=O)Cn2cnc3c2c(=O)n(C)c(=O)n3C)s1` the value was 6.18%; for `CC1(C(=O)NS(=O)(=O)c2cccs2)CCN1C(=O)Cc1ccc(-c2ccccc2)cc1` (centres undefined), 6.14%.
Next, `CCC1(c2ccccc2)NC(=O)N(CC(=O)c2ccc3c(c2)OCO3)C1=O` (centres undefined): 1.98%; `COCCN(C(=O)CC1CCCCC1)c1c(N)n(CC(C)C)c(=O)[nH]c1=O`: 19.1%.
Next, `Cc1nc2ccccc2c(=O)n1NC(=O)c1ccc(Cl)c([N+](=O)[O-])c1`: 32.6%; `CC(C)C[C@H]1CNC(=O)C(=O)N1C[C@H]1CCCN1C[C@H](Cc1ccc(O)cc1)N1C[C@H](CC(C)C)N(CC2CCCCCC2)C(=O)C1=O`: 1.64%; `Cc1ccsc1C(=O)OCC(=O)c1cc(C)n(CC2CCCO2)c1C` (centres undefined): 103% (active).
Take `COC(=O)c1ccc2c(c1)S(=O)(=O)NC2C` (centres undefined): the inhibition was -6.18%.
Next, `C=CCN1CCN(C(=O)CCCc2ccccc2)CC1`: 86.5% (active); `CC1CC(=S)Nc2ccccc2N1Cc1ccccc1` (centres undefined): 13.5%; `COc1cccc(C(=O)N/N=C(\C)c2cccc(NC(=O)c3ccc(F)cc3)c2)c1OC`: -20%.
Next, `CC(C)CC(=O)N1CCN(Cc2ccccc2Br)CC1`: -11.1%; `Cc1cccc(C(=O)O)c1[N+](=O)[O-]`: -0.13%.
Next, `Cn1c(SCC(=O)Nc2ccc(N3CCOCC3)cc2)nnc1C(F)(F)F`: -2.56%.
For `O=C1c2ccccc2C(Nc2ccc3c(c2)OCCO3)N1Cc1ccco1` (centres undefined), the inhibition is 70.9% (active).
Next, `Cc1ccc(Cc2c(-c3ccco3)nc3ccc(Cl)cn23)cc1`: 48.4%.
For `O=C(CN1CCN(C2CCS(=O)(=O)C2)CC1)N1N=C(c2ccc(Cl)cc2)CC1c1ccco1` (centres undefined) the value was 73.8% (active).
As for `CCOc1ccc(NC(=S)N2CCC(NC(=O)c3ccccc3)CC2)cc1`, the inhibition is -4.25%.
Next, `O=C(CSc1nc2ccccc2c(=O)n1-c1ccccc1F)N1CCOCC1`: 0.72%; `Cc1csc(SCC(=O)Nc2sccc2C#N)n1`: 56.5% (active); `O=C(NCc1ccc(F)cc1F)[C@@H]1CCCN1C(=O)[C@@H]1CCCN1C(=O)c1cccc(Cl)c1`: 22.6%.
For `O=C1NC[C@H](Cc2ccc(O)cc2)N(C[C@H]2CCCN2C[C@H](Cc2ccccc2)N2C[C@H](Cc3ccccc3)N(CCc3ccccc3)C(=O)C2=O)C1=O` the value was -7.56%; for `O=C(COC(=O)/C=C/c1cn(-c2ccccc2)nc1-c1cccnc1)Nc1ccc(Cl)cc1Cl`, -65%; for `O=[N+]([O-])c1c(NCCO)cc(Sc2nc3ccccc3s2)c2nonc12`, 9.76%.
Next, `S=c1[nH]nc2c3c4c(sc3ncn12)CCCC4`: 3.72%.
On to `Cc1ccc(N2C(=O)CC(Nc3cccc4ccccc34)C2=O)cc1` (centres undefined), for which the inhibition was 51.9% (active).
As for `Cc1ccsc1C(=O)OCC(=O)Nc1cccc(F)c1`, the inhibition is -31.6%.
For `O=C(NCCOc1ccccc1)c1ccccc1F`, the inhibition was 30.7%.
For `COc1ccc(NC(=O)CSCc2ccc([N+](=O)[O-])cc2)cc1OC` the value was 6.35%.
For `O=C(OCC(=O)N1CCCCCC1)c1ccc(Br)c(S(=O)(=O)N2CCOCC2)c1` the value was -3.85%; for `CCOC(=O)c1cc(C)sc1NC(=O)C1CCC1`, 13.5%.
For `O=S(=O)([N-]c1nc2ccccc2nc1-[n+]1ccc(Cc2ccccc2)cc1)c1ccc(Br)s1` the value was 101% (active); for `CC(OC(=O)c1ccc2ccccc2n1)C(=O)c1ccccc1` (centres undefined), -11.2%.
